In PubChem BioAssay (NCATS):
Results filed as inconclusive are left out. Activity calls are given as the source filed them. Calls follow the shape of the dose curve; as a rule, active = well fitted curve in the direction sought with a large enough effect; inconclusive = small, poorly fitted or top-dose-only effect, or another doubt; inactive = no such curve, though single readings can be large; an effect the other way counts as inactive or inconclusive. Where a SMILES comes first, the peptide text is derived from it.

Columns and labels:
[1] = biological target: Glutathione peroxidase 1 (Homo sapiens) (UniProt P07203); test: Primary qHTS Assay for Inhibitors of Recombinant Selenoprotein Glutathione Peroxidase 1 (GPX1) (AID 1845191); also: nearly all actives have a fitted effect of over 65% in size; as to activity, negative = inhibition: % is scaled to controls: 0 for no effect and ±100 for the full control effect
Chain of Glutathione peroxidase 1 (Homo sapiens) (P07203 whole entry, looked up): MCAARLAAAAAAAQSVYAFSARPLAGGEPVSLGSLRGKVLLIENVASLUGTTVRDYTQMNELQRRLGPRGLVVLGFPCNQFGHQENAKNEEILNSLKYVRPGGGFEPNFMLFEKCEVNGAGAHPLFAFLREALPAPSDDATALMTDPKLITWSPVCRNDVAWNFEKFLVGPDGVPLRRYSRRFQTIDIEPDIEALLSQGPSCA
Method in brief: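 Recombinant GPX1 (10 nM final) was preincubated with compound for 30 min at room temperature, then reacted with 1 mM GSH, 0.5 mM CHP, 0.5 mM NADPH and 100 nM glutathione reductase; NADPH fluorescence (340/450 nm) was read at 0 and 15 min.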

[2] = biological target: Phospholipid hydroperoxide glutathione peroxidase GPX4 (Homo sapiens) (UniProt P36969); test: Primary qHTS Assay for Inhibitors of Recombinant Selenoprotein Glutathione Peroxidase 4 (GPX4) (AID 1845192); also: nearly all actives have a fitted effect of over 65% in size; as to activity change, negative = inhibition: series mostly up to about 50 µM; % is scaled to controls: 0 for no effect and ±100 for the full control effect
Chain of Phospholipid hydroperoxide glutathione peroxidase GPX4 (Homo sapiens) (P36969 whole entry, looked up): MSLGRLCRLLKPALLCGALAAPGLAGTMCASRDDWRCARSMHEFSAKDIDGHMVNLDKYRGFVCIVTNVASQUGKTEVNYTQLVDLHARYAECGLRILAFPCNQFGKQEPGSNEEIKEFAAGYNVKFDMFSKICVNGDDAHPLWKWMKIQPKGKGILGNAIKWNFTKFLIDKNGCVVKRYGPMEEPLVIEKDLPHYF
Method in brief: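 GR-coupled readout: 100 nM GR, 1 mM GSH, 0.5 mM NADPH; NADPH fluorescence (ex 340/em 450 nm) read at t=0 and after 15 min RT. GPX4 200 nM, preincubated 30 min with compound; substrate 0.5 mM CHP.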

[3] = Primary fluorescence-based thiol-reactive (MSTI) qHTS assay for identification of artifact compounds. (AID 1845221); also: nearly all actives have a fitted effect of over 65% in size; also: potency is read from the fitted curve at half-maximal effect;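 as to activity change, negative = thiol reactive: series mostly up to about 54 µM; thiol-reactive compounds lower the probe fluorescence signal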
Method in brief: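 Curve-fitted percent inhibition (4-parameter Hill) derived from fluorescence, Ex 525/Em 598 nm, scaled with Acetyl-MSTI and MSTI; 1 h incubation at room temperature.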

[4] = tested on: Nanoluciferase (engineered Oplophorus gracilirostris luciferase); test: Primary Nanoluciferase (NLuc) qHTS assay for identification of artifact compounds. (AID 1845222);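 also: series mostly up to about 54 µM; 0% = DMSO and -100% = no enzyme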
Method in brief: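 Luminescence read-out of secreted NLuc in S16 cell conditioned medium (1:55); compounds tested with 15 min RT preincubation, then Nano-Glo substrate 1:100, 5 min. % inhibition vs no-enzyme and DMSO controls, 4-parameter Hill fit.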

[5] = biological target: Luciferin 4-monooxygenase (Photinus pyralis) (UniProt P08659); test: Primary firefly luciferase (FLuc) qHTS assay for identification of artifact compounds. (AID 1845220); also: nearly all actives have a fitted effect of over 60% in size;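 as to activity change, negative = inhibition: series mostly up to about 54 µM; plate controls were DMSO vehicle for no effect and no enzyme for full effect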
Method in brief: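 qHTS, 15 min compound preincubation with substrate (10 uM luciferin, 10 uM ATP) at RT, then 10 nM FLuc; 5 min; luminescence; % inhibition vs no-enzyme/DMSO controls, 4-parameter Hill fit.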

O=C(O)CCc1cccc(O)c1O[C@@H]1O[C@H](CO)[C@@H](O)[C@H](O)[C@H]1O
active: Potency [3] 14.7 µM
inactive: Potency [1] | Potency [2] | Potency [4]

CC/C=C/C(O)C(O)C1=C(C)C(=O)C2(O1)C(=O)NC(OC)(C(=O)c1ccccc1)C2O (centres undefined)
inactive: Potency [1] | Potency [2] | Potency [5] | Potency [4]

C/C=C(\C)C(=O)O[C@H]1C=CC(=O)O[C@H]1/C=C/[C@H](O)[C@@H](C)O
inactive: Potency [1] | Potency [2] | Potency [3] | Potency [4]

Nc1c(-c2ccccc2)nc(Cl)c2c(O)n[nH]c(=O)c12
inactive: Potency [1] | Potency [2] | Potency [5] | Potency [4]

COC(=O)C(CC1CCCC1)c1ccc(S(C)(=O)=O)cc1 (centres undefined)
inactive: Potency [1] | Potency [2] | Potency [3] | Potency [4]

O=C(C[C@@H]1C(C(=O)O)=CO[C@@H](O[C@@H]2O[C@H](CO)[C@@H](O)[C@H](O)[C@H]2O)/C1=C\CO)OCCc1ccc(O)cc1
inactive: Potency [1] | Potency [2] | Potency [5] | Potency [4]

C[C@]12CC/C(=N\OCC(=O)O)C=C1CC[C@@H]1[C@@H]2[C@@H](O)C[C@@]2(C)[C@H]1CC[C@]2(O)C(=O)CO
inactive: Potency [1] | Potency [2] | Potency [3] | Potency [4]

CC1OC(OC2C(OC(=O)[C@]34CCC(C)(C)C[C@H]3C3=CCC5[C@@]6(C)CC[C@H](OC7OC(C(=O)O)C(O)C(O)C7O)C(C)(C)C6CC[C@@]5(C)[C@]3(C)CC4O)OC(CO)C2O)C(O)C(O)C1OC1OCC(O)C(O)C1O (some centres undefined)
inactive: Potency [1] | Potency [2] | activity change, negative = thiol reactive [3] 111% [at 11.5 µM] | activity, negative = inhibition [4] 0% [at 11.6 µM]

C[C@@H]1O[C@@H](OC(=O)Cc2ccccc2)[C@H](O)[C@H](O)[C@H]1O
inactive: Potency [1] | Potency [2] | Potency [5] | Potency [4]

CC(C)(O)c1ccc2c(c1)C(=O)C[C@H]1[C@](C)(C(=O)O)CCC[C@]21C
inactive: Potency [1] | Potency [2] | Potency [3] | Potency [4]

CC1=C2CC(O)(C(C)(C)O)C(O[C@@H]3O[C@H](CO)[C@@H](O)[C@H](O)[C@H]3O)CC(C)C2CC1=O (some centres undefined)
inactive: Potency [1] | Potency [2] | Potency [4]
active: Potency [3] 3.67 µM

COc1cc(/C=C/CO[C@@H]2O[C@H](CO)[C@@H](O)[C@H](O)[C@H]2O)cc(OC)c1O[C@@H]1O[C@H](CO)[C@@H](O)[C@H](O)[C@H]1O
inactive: Potency [1] | Potency [2] | Potency [5] | Potency [4]

CC(C)c1cc2c(c(O)c1O)[C@@]13CCCC(C)(C)C1[C@@H](O)[C@@H]2OC3=O (some centres undefined)
active: Potency [3] 0.927 µM
inactive: Potency [1] | Potency [2]

N#Cc1cccc(-c2nc(-c3cccnc3)no2)c1
inactive: Potency [1] | Potency [2] | Potency [3] | Potency [4]

CC12CC(O)C(O)C=C1c1cc(O)cc(O)c1C(=O)O2 (centres undefined)
inactive: Potency [1] | Potency [2] | Potency [5] | Potency [4]

CC(=O)NC(Cc1ccccc1)C(=O)NC(C(=O)O)C(C)C (stereo not drawn) (Ac-Phe-Val-OH; configuration not given here)
inactive: Potency [1] | Potency [2] | Potency [5] | Potency [4]

CC1=CC[C@@]2(C)CC[C@@](O)(C(C)C)[C@@H]2[C@@H](O)C1
inactive: Potency [1] | Potency [2] | Potency [3] | Potency [4]

CC1OC(O[C@@H]2[C@@H](O)[C@H](OC(=O)[C@]34CCC(C)(C)C[C@H]3C3=CCC5[C@@]6(C)CC[C@H](O[C@@H]7O[C@H](C(=O)O)[C@@H](O)[C@H](O[C@@H]8OC[C@@H](O)[C@H](O)[C@H]8O)[C@H]7O[C@@H]7O[C@H](CO)[C@H](O)[C@H](O)[C@H]7O)[C@@](C)(C=O)C6CC[C@@]5(C)[C@]3(C)C[C@H]4O)O[C@H](C)[C@@H]2OC2OC(C)C(OC3OCC(O)C(O)C3O)C(O)C2O)C(O)C(O)C1O (some centres undefined)
inactive: Potency [1] | Potency [2] | activity change, negative = thiol reactive [3] 288% [at 11.5 µM] | activity, negative = inhibition [4] 2.13% [at 11.6 µM]

C[C@@H]1O[C@@H](O[C@H]2[C@H](O)[C@@H](O)[C@H](OC[C@H]3O[C@@H](OC(=O)[C@]45CCC(C)(C)C[C@H]4C4=CCC6[C@@]7(C)C[C@@H](O)[C@H](O)[C@@](C)(CO)C7[C@H](O)C[C@@]6(C)[C@]4(C)CC5)[C@H](O)[C@@H](O)[C@@H]3O)O[C@@H]2CO)[C@H](O)[C@H](O)[C@H]1O (some centres undefined)
inactive: Potency [1] | Potency [2] | activity change, negative = inhibition [5] 0.345% [at 11.6 µM] | activity, negative = inhibition [4] 1.41% [at 11.6 µM]

C/C=C/C=C/C=C/C(=O)O[C@@H]1C=C(CO)[C@](O)(CO)[C@@]2(C)CCCC(C)(C)[C@H]12
inactive: Potency [1] | Potency [2] | Potency [3]

C/C=C/C=C/C=C/C(=O)O[C@@H]1[C@@H](OC)C2=C(C(=O)N(C(CCC(=O)O)C(=O)O)C2)[C@@]2(C)CCCC(C)(C)[C@H]12 (some centres undefined)
inactive: Potency [1] | Potency [2] | Potency [3] | Potency [4]

C[C@@H]1O[C@@H](O[C@H]2[C@@H]3C=CO[C@@H](O[C@@H]4O[C@H](CO)[C@@H](O)[C@H](O)[C@H]4O)[C@@H]3[C@@]3(CO)O[C@@H]23)[C@H](O)[C@H](O)[C@H]1OC(=O)/C=C/c1ccc(O)cc1
inactive: Potency [1] | Potency [2] | Potency [5] | Potency [4]

CC(=O)OC[C@@]12C(=O)C[C@@H](C)[C@]3(C[C@@H](c4ccoc4)OC3=O)[C@H]1CC[C@H](OC(C)=O)[C@]21CO1
inactive: Potency [1] | Potency [2] | Potency [5] | Potency [4]

CC1(O)CC(O)C2C(C(=O)O)=COC(OC3OC(CO)C(O)C(O)C3OC(=O)/C=C/c3ccc(O)cc3)C21 (centres undefined)
inactive: Potency [1] | Potency [2] | Potency [4]
active: Potency [3] 4.12 µM
